Test results as given in PubChem BioAssay (NCATS).
Unmarked numbers belong to inactive results. Results filed as inconclusive are left out. The source made the active and inactive calls. Unless noted, calls come from the whole dose curve; as a rule, active = well fitted activation curve with a large enough effect in the main read-out, with a control signal flat (not every such curve was filed as active); inconclusive = small, poorly fitted or top-dose-only effect, or effect the other way, or a change in a side signal; inactive = flat fitted curve, though single readings scatter.

Biological target: 3',5'-cyclic-AMP phosphodiesterase 4B (Homo sapiens) (UniProt Q07343)
Sequence (Q07343 whole entry, looked up): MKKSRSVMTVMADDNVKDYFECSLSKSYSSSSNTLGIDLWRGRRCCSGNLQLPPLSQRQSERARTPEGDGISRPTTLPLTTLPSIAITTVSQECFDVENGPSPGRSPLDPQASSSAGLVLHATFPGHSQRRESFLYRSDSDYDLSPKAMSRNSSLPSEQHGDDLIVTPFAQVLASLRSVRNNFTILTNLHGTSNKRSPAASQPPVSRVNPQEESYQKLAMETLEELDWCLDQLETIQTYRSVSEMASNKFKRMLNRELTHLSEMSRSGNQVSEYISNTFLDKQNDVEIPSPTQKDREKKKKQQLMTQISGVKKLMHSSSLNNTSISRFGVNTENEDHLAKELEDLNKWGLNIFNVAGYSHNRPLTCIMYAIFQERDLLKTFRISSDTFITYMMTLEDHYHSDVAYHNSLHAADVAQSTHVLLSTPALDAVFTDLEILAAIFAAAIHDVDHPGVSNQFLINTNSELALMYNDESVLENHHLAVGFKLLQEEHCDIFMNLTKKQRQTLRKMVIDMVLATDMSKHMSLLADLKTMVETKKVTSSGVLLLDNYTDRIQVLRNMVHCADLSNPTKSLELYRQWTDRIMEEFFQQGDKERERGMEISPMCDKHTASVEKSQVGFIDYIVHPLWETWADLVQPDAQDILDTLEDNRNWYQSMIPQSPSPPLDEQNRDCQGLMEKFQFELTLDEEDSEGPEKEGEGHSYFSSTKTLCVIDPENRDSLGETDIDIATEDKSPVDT
Assay: qHTS Assay for Inhibitors of PDE-IV (AID 607); note: % of control where 0% means no effect
Conditions: HEK293 ACTOne CNG channel cells, membrane potential fluorescence; series mostly up to 22.9 µM; activation (PDE inhibition): at the top concentration
How it was run: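 Live HEK293 cells with a modified cyclic nucleotide-gated (CNG) channel report intracellular cAMP via membrane-potential dye fluorescence (ex 535/em 590 nm). Endogenous PDE-IV was targeted. Compounds were tested at up to 22.9 uM final; RO 20-1724 100 uM served as control.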

| Structure (SMILES) | activation (PDE inhibition) |
| --- | --- |
| O=C(O)C[C@H](Cc1ccccc1Cl)C(=O)O | -3.27% |
| Cc1cc(Cl)nc(NC(=O)CSc2ccc(Cl)cc2)n1 | 16.9% |
| COc1ccc2c(=O)cc(-c3ccncc3)oc2c1OC | 7.17% |
| Cc1cc(Nc2ccc(N=Nc3ccc(O)c4ncccc34)cc2)nc(C)n1 | 5.52% |
| c1ccc2c(CC3NCCN3)cccc2c1 | 4.48% |
| NC([N-]/N=C/c1ccccn1)=[S]=[Fe].O=S(=O)(O)O | -6.01% |
| OCCCN=C1CCCCC1 | -1.05% |
| CC(CC(=O)O)(CC(=O)O)c1ccccc1 | 3.66% |
| c1ccc2c[n+](CCCC[n+]3ccc4ccccc4c3)ccc2c1 | -4.86% |
| CC1CCN(CC[S-])CC1.O.O.[Cl][Pt] | -17.9% |
| CC(=O)O[C@H]1CC[C@@]2(C)C(=CC[C@@H]3[C@@H]4CC[C@H](c5cc(C(F)(F)F)n(C(C)=O)n5)[C@]4(C)CC[C@@H]32)C1 | 2.8% |
| CC1(C)COCN1COC1CCCCC1 | 12.3% |
| CN(C)Cc1cc(O)c(O)c(CN(C)C)c1 | 2.81% |
| Cn1c(=S)c2[nH]c(SCCCc3ccccc3)nc2n(C)c1=O | 7.39% |
| Cc1noc(NC(=O)Nc2ccccc2F)c1C#N | -6.65% |
| COc1cccc(Nc2ncc3ncc(=O)n(C4CC4)c3n2)c1 | -0.0451% |
| Cc1nnc(S(=O)(=O)c2ccc(N=Nc3c(N)nc(N)nc3N)cc2)s1 | -2.04% |
| Cc1cc(SCC(=O)c2ccccc2)nc2ccccc12 | 12% |
| CC(CCC(=O)O)(c1ccc(O)cc1)c1ccc(O)cc1 | -5.3% |
| C[C@]12CC[C@H]3c4ccc(O)cc4CC[C@@H]3[C@H]1CC[C@@H]2OC(=O)CCc1ccccc1 | -5.58% |

| Structure (SMILES) | activation (PDE inhibition) |
| --- | --- |
| C/C(=N/O)[C@@H]1C[C@H](CC(=O)O)C1(C)C | 6.65% |
| Nc1nc(N)c2[nH]c(CNc3ccc(C(=O)O)cc3)nc2n1 | 5.21% |
| Nc1nc(N)nc(CCCCc2nc(N)nc(N)n2)n1 | 8.38% |
| Cc1c(S(=O)(=O)O)ccc(N=Nc2c(O)c(C(=O)O)cc3ccccc23)c1Cl | -9.36% |
| c1ccc2cc(NCNc3ccc4ccccc4c3)ccc2c1 | -5.5% |
| OC[C@@H]1O[C@@H](N2CCN([C@@H]3O[C@@H](CO)[C@@H](O)[C@H](O)[C@H]3O)CC2)[C@@H](O)[C@H](O)[C@H]1O | 0.815% |
| COc1cc(O)c2c(O)c3c(c4c2c1[C@@]1(C4)C(C)=CCCC1(C)C)[C@H](O)[C@@]1(O)CC(=O)C(C(N)=O)=C(O)[C@]1(O)C3=O | 3.99% |
| CC1=NN(c2ccccc2)C(=O)[C@@H]1N=Nc1ccc(S(N)(=O)=O)cc1 | 0.673% |
| O=C1Oc2ccccc2C(=O)/C1=C\N1C(=O)N/C(=C\c2ccccc2O)C1=O | -3.17% |
| Cc1ccc(N=Nc2c(O)c3ccccc3[nH]c2=O)c(S(=O)(=O)N(C)C)c1 | -1.12% |
| CCCCNN | -1.2% |
| COc1cccc2c1C(=N)c1c(O)c3c(c(O)c1C2=O)C[C@](O)(C(C)=O)C[C@@H]3O[C@H]1C[C@H](N)[C@@H](O)[C@H](C)O1 | -6.77% |
| CN(C)CCCN1c2ccc3ccccc3c2Sc2cccc(Cl)c21 | -4.82% |
| N=C1C=CC(=C(c2ccc(N)cc2)c2ccc(N)cc2)C=C1 | -1.69% |
| O=C(O)Cn1ccnc1[N+](=O)[O-] | 8.95% |
| C[C@@H]1CCCN(C[C@@H](O)CN2CCCc3ccccc32)C1 | 1.36% |
| NCCSCCC(=O)O | 5.71% |
| O=C(c1ccc([N+](=O)[O-])cc1)[C@@H](Br)[C@@H](Br)c1ccnc2ccccc12 | -1.4% |
| COc1ccc2c(c1)N(CC[C@H]1CCCCN1C)c1ccccc1S2 | 3.46% |

Biological target: Cytochrome P450 2C9 (Homo sapiens) (UniProt P11712)
Sequence (P11712 whole entry, looked up): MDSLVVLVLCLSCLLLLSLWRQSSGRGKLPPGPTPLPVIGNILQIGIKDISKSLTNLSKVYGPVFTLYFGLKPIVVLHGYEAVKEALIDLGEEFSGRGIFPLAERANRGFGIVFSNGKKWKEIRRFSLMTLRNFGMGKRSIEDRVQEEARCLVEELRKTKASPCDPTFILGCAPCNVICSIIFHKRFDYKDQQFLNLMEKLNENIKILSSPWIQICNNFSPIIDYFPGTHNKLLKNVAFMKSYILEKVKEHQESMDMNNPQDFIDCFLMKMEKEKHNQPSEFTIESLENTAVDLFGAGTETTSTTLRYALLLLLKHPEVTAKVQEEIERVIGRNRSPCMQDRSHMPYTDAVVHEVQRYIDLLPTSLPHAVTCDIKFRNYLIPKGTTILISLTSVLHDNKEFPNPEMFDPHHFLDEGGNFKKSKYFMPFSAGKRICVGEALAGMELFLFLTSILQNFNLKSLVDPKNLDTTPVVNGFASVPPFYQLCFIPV
Assay: qHTS Assay for Inhibitors and Substrates of Cytochrome P450 2C9 (AID 883; active = well fitted curve in the direction sought with a large enough effect; an effect the other way counts as inactive or inconclusive; note: nearly all actives have a fitted effect of over 60% in size; note: potency is the fitted concentration of half-maximal effect; for activity change, negative = inhibition: % is set by controls: 0 for no effect and ±100 for the full control effect)
Conditions: recombinant CYP2C9, luciferin-H luminescence, 60 min; series mostly up to 11.4 µM; activity change, negative = inhibition: at the top concentration
How it was run: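 10nM CYP2C9 + 100uM Luciferin-H (=KM), 25mM KPO4; cpd 10 min 37C; NADPH regen, 60 min 37C; stop/detect with P450 Glo-Buffer 20 min; luminescence. Norm. to 57uM sulphaphenazole as full inhibition.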

| Structure (SMILES) | activity change, negative = inhibition | Potency |
| --- | --- | --- |
| Cc1cc(SCC(=O)c2ccccc2)nc2ccccc12 | 115% | – |
| CC(CCC(=O)O)(c1ccc(O)cc1)c1ccc(O)cc1 | -3.95% | – |
| Nc1nc(N)nc(CCCCc2nc(N)nc(N)n2)n1 | 2.47% | – |
| c1ccc2cc(NCNc3ccc4ccccc4c3)ccc2c1 | – | 3.98 µM (active) |
| O=C(c1ccc([N+](=O)[O-])cc1)[C@@H](Br)[C@@H](Br)c1ccnc2ccccc12 | – | 3.16 µM (active) |

Biological target: Cytochrome P450 3A4 (Homo sapiens) (UniProt P08684)
Sequence (P08684 whole entry, looked up): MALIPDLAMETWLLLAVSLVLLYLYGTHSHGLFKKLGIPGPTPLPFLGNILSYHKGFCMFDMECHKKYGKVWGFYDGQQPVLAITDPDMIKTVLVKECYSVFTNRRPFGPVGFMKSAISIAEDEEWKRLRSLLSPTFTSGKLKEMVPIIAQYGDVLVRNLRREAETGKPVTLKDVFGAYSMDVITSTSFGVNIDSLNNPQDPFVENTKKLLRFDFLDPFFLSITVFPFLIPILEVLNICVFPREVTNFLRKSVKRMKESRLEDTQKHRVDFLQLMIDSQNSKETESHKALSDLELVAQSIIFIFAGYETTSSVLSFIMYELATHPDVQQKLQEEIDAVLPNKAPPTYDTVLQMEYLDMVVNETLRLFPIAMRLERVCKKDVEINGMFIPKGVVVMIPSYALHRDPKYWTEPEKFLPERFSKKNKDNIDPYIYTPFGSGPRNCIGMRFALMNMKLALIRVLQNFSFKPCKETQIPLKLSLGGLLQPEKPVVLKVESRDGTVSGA
Assay: qHTS Assay for Activators of Cytochrome P450 3A4 (AID 885; active = well fitted curve in the direction sought with a large enough effect; an effect the other way counts as inactive or inconclusive; note: nearly all actives have a fitted effect of over 65% in size)
Conditions: recombinant CYP3A4, Luciferin-PPXE luminescence, 60 min; series mostly up to 11.4 µM; activity change, positive = activation: at the top concentration
How it was run: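 Quantitative HTS format: compounds preincubated with 20nM human CYP3A4 and Luciferin-PPXE substrate at KM, reaction started by NADPH regeneration, stopped after 60 min, luciferase luminescence read 20 min later.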

| Structure (SMILES) | activity change, positive = activation | Potency |
| --- | --- | --- |
| COc1ccc2c(=O)cc(-c3ccncc3)oc2c1OC | -37.4% | – |
| COc1cccc(Nc2ncc3ncc(=O)n(C4CC4)c3n2)c1 | -59.8% [at 57.1 µM] | – |
| CC(CCC(=O)O)(c1ccc(O)cc1)c1ccc(O)cc1 | -49.7% [at 57.1 µM] | – |
| O=C1Oc2ccccc2C(=O)/C1=C\N1C(=O)N/C(=C\c2ccccc2O)C1=O | -44.8% | – |
| N=C1C=CC(=C(c2ccc(N)cc2)c2ccc(N)cc2)C=C1 | – | inactive |
| O=C(c1ccc([N+](=O)[O-])cc1)[C@@H](Br)[C@@H](Br)c1ccnc2ccccc12 | -50.8% | – |

Biological target: Cytochrome P450 2D6 (Homo sapiens) (UniProt P10635)
Sequence (P10635 whole entry, looked up): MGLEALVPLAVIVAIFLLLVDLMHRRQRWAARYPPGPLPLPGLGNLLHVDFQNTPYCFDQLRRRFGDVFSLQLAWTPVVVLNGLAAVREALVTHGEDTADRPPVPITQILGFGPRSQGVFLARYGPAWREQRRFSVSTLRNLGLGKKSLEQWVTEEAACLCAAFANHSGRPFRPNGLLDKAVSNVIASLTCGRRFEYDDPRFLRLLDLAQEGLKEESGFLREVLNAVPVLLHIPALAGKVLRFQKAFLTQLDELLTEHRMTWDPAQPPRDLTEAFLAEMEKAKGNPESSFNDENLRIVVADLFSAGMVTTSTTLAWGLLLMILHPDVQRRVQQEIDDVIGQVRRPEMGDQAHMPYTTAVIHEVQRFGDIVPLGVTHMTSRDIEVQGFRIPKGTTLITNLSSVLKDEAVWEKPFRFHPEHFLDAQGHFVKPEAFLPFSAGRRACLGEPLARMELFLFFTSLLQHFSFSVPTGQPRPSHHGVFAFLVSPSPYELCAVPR
Assay: qHTS Assay for Inhibitors and Substrates of Cytochrome P450 2D6 (AID 891; active = well fitted curve in the direction sought with a large enough effect; an effect the other way counts as inactive or inconclusive; note: nearly all actives have a fitted effect of over 60% in size; note: potency is the fitted concentration of half-maximal effect;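 for activity change, negative = inhibition: luciferin methyl ether substrate demethylated by CYP2D6 with NADPH regeneration; % is set by controls: 0 for no effect and ±100 for the full control effect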)
Conditions: recombinant CYP2D6, luciferin-ME EGE luminescence; series mostly up to 11.4 µM; activity change, negative = inhibition: at the top concentration
How it was run: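 Human CYP2D6 (5 nM) with 30 uM Luciferin-ME EGE (at Km) in 100 mM KPO4, compound preincubated 10 min, then NADPH regeneration system for 60 min at room temperature. Luciferin read by luminescence; normalized to 1.43 uM quinidine.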

| Structure (SMILES) | activity change, negative = inhibition | Potency |
| --- | --- | --- |
| Cc1cc(SCC(=O)c2ccccc2)nc2ccccc12 | 11.4% | – |
| CC(CCC(=O)O)(c1ccc(O)cc1)c1ccc(O)cc1 | 6.84% | – |
| CN(C)CCCN1c2ccc3ccccc3c2Sc2cccc(Cl)c21 | – | 501 nM (active) |
| N=C1C=CC(=C(c2ccc(N)cc2)c2ccc(N)cc2)C=C1 | – | 1580 nM (active) |
| C[C@@H]1CCCN(C[C@@H](O)CN2CCCc3ccccc32)C1 | – | 1580 nM (active) |
| COc1ccc2c(c1)N(CC[C@H]1CCCCN1C)c1ccccc1S2 | – | 50.1 nM (active) |
